For 60 molecules, INHIBITION results are on record in ChEMBL document CHEMBL4513216, “Probing the Open Global Health Chemical Diversity Library for Multistage-Active Starting Points for Next-Generation Antimalarials” (ACS Infect Dis, 2020).

The structures appear in SMILES notation. Out of some 69,000 compounds screened, about 8,600 (12%) showed an effect of 50% or more. The sample as a whole holds a higher share of strong results than the screen did.

The assay concerns Plasmodium berghei. Nature of the assay: Screen against P. berghei liver stage (PbLuc), transformed with Luciferase, at 10uM. It is filed as functional, HepG2. Conditions: tested at 10 uM.
Consider `Cc1nc(N2CCCC2)nc2c1CCN(C(=O)N1CCCC1)CC2`, for which the INHIBITION was determined as -23.3%.
Turning to `Fc1cccc(-c2cccc(N3CCC(NC4CCCOC4)CC3)c2)c1` (stereo not given), the INHIBITION turned out to be 46.5%.
For `CC(=O)N1N=C(COc2ccc3c(c2)OCO3)OC1c1ccc(C)cc1` (stereo not given), the INHIBITION is -51.1%.
Consider `CCC(C(=O)NCc1cc(N2CCOCC2)ncn1)n1cccn1` (stereo not given), for which the INHIBITION is 36.7%.
As to `COc1ccc(C(=O)N2CCCCC2c2ccccn2)c(OC)n1` (stereo not given), the INHIBITION is 53.2%.
In the case of `CN(C)c1cccc(C2CCN(c3ncccn3)CC2)n1` it was 48%; in that of `CNCCc1nc2cc(Cl)ccc2[nH]1`, 31.9%; in that of `c1cnc(-c2cnc(N3CCCCC3)nc2C2CCCO2)cn1` (stereo not given), -14.1%.
Under `O=C(NCC1CC1)[C@H]1C[C@H]2OCC[C@H]2N(Cc2ccoc2)C1` stands 35.3%.
Under `Cn1nc(C(=O)N2CCCCCC2)cc1NC(=O)c1ccccc1` stands 26.4%; under `CCCS(=O)(=O)N1CCOC2(COCCN(C(C)=O)C2)C1` (stereo not given), 60%.
Take `c1ccc(CN2CCN(Cc3cscn3)CC2)cc1`: the INHIBITION is on record as 19.4%.
In the case of `O=C(Cn1cc(-c2ccccc2)cn1)N1CCNC1=O` it was -7.53%.
Under `CN1CC2(CCN(C(=O)c3ccc(-n4cnnc4)cc3Cl)CC2)OC1=O` stands -6.01%; under `CCOCCN1CCN(C(C)c2nc(C3CC3)no2)CC1` (stereo not given), 0.55%; under `CC(C)Oc1cccc(C(=O)Nc2nncs2)c1`, -16.8%.
In the case of `CS(=O)(=O)c1cn[nH]c1C1CCCN1C(=O)c1cccnc1` (stereo not given) it was 24.4%.
Regarding `CN1CC(c2ccccc2)CC12CCN(C(=O)c1cccnc1)CC2` (stereo not given), the INHIBITION amounted to 51.2%.
In the case of `CC(NC(=O)CCn1cccn1)c1ccc2c(c1)OCCO2` (stereo not given) it was 22.3%; in that of `COc1cc2c(cc1CN1CCn3c(CO)nnc3C1)CCC2`, 3.91%.
Under `Cc1nccn1-c1ccc(=O)n(CCNC(=O)Cc2ccccc2)n1` stands 13.8%.
With `Cn1cccc1CN(C(=O)Cc1cccs1)C1CC1`, the INHIBITION worked out at 6.54%.
In the case of `COCCN(Cc1ccc(F)cc1Cl)C(=O)c1ccccn1` it was 52.4%; in that of `CC(c1cccc(-c2ncc(C#N)c(N)n2)c1)N(C)C` (stereo not given), -0.996%.
In the case of `CC1N(C)C(=O)COC12CCN(Cc1nccs1)CC2` (stereo not given) it was 69.7%; in that of `CCN(Cc1ccoc1)c1ncc(S(N)(=O)=O)s1`, 20.8%; in that of `CN(Cc1ccc(F)cc1)[C@@H]1CN(S(C)(=O)=O)C[C@H]1O`, 14.12%.
Under `CN(C)C(=O)c1cccc(CN2CCN(CCO)CC2)c1` stands -170%.
As to `O=C(NC1(c2cccc(F)c2)CCOCC1)c1ccccn1`, the INHIBITION is on record as 26.8%.
In the case of `COc1ccc(CN2C[C@@H]3COC[C@@H](CC(=O)N4CCCC4)[C@@H]3C2)cc1` it was -26.5%; in that of `O=S(=O)(c1ccc(F)cc1)N1CCN(CCCn2ccnc2)CC1`, -49.3%.
In the case of `CC1CCN(C(=O)[C@@H]2CC[C@@H]3[C@@H](CCN3c3ncc(F)cn3)O2)CC1` it was 62.4%; in that of `CCn1nc(C)c(C(C)Nc2cc(C3CCNCC3)nc(C)n2)c1C` (stereo not given), -46.8%.
Under `COC(=O)C1=C(C)N=C2SCC(=O)N2C1c1cnn(C)c1C` (stereo not given) stands 22.6%; under `Cc1nc(CN2C(=O)CCC23CCN(c2ncccc2C)CC3)cs1`, 37.2%; under `CC(C)(C)C(Cn1cccn1)NC(=O)c1ccco1` (stereo not given), 35.2%.
For `Cc1ccc(-n2nnc(C(=O)NCCS(N)(=O)=O)c2C2CC2)cc1`, the INHIBITION was found to be 58.5%.
In the case of `CN(C)C(=O)N1CCc2onc(C(=O)Nc3cccnc3)c2C1` it was -40.5%; in that of `CC(C)CCN1CCN(C(=O)c2c[nH]c(=O)[nH]2)CC1`, -16.8%.
Under `CC(C)(N)C(=O)N1CCC(c2nccnc2Oc2cccc(F)c2)CC1` stands 56%; under `Cc1nc(C)n(CCNS(=O)(=O)NCc2ccccc2)n1`, 49.9%.
In the case of `CC(C)Cc1nc(CSC2CCCN(c3cnn(C)c3)C2=O)no1` (stereo not given) it was 20.1%; in that of `Cc1n[nH]c(C)c1S(=O)(=O)N(C)Cc1nn(C)c(Cl)c1Cl`, 23.8%.
Take `Cc1cncc(C2CCCN2CC(N)=O)n1` (stereo not given): the INHIBITION is 35%.
Under `c1cc(CN2CCc3c(nnn3CC3CC3)C2COCC2CC2)co1` (stereo not given) stands 27.4%.
Under `Fc1cccc(Nc2nc(N3CCCC3)nc3c2CNCC3)c1` stands 76.8%; under `O=C(c1ccncc1)N1CCCn2nnc(Cn3cccn3)c2C1`, 33%; under `COCCN1CCCC(c2cncc(Oc3ccccc3OC)n2)C1` (stereo not given), -5.71%.
Turning to `COc1cccc(CN2CCCC2c2ccc[nH]2)c1` (stereo not given), the INHIBITION is on record as 62.6%.
In the case of `c1ccc2c(NCC3(N4CCOCC4)CCSC3)ncnc2c1` (stereo not given) it was 94.5%; in that of `CN(C)CCN(Cc1ccccn1)C(=O)Nc1cccc(F)c1`, 18.9%.
On to `Cc1cc(C(F)(F)F)nn1CCCNC(=O)C1CCCO1` (stereo not given), for which the INHIBITION turned out to be 60.4%.
In the case of `COc1ccc(-c2cc(CN)nc3ccnn23)cc1`, the INHIBITION is reported as 35.2%.
In the case of `Cc1nn(C)c2c(NCc3ccccn3)nc(C(C)C)nc12` it was 33.7%; in that of `COCCn1cc(NC(=O)NCC2CCN(c3ccccc3)C2)cn1` (stereo not given), 22.8%.
Under `COc1ccccc1CN1CC(O)CN(S(=O)(=O)C(C)C)CC1=O` (stereo not given) stands 28.3%.
In the case of `Cc1cnn(C2CCCN(C(=O)c3cc(Cl)c4c(c3)OCO4)C2)c1` (stereo not given) it was 37.9%; in that of `CCn1cc(CN2CCN(Cc3cc(C)cc(C)c3)C(=O)C2)cc1C#N`, -17.8%; in that of `NC(=O)Nc1cccc(Oc2ccccn2)c1`, -1.58%.
For `c1cc(CNc2ncc(-c3cnccn3)c(C3CC3)n2)ccn1`, the INHIBITION stood at 75.9%.
